The results in this text go back to PMC7862700, “An all-to-all approach to the identification of sequence-specific readers for epigenetic DNA modifications on cytosine”.

Assay in all cases: DAPPL (digital affinity profiling via proximity ligation, sequencing); 10 mM Tris-HCl pH 7.5, 50 mM NaCl, 1 mM DTT, 4% glycerol, room temperature, 30 min; GST-TFs on glutathione beads, 16-mer random dsDNA library, 0.1% formaldehyde crosslink after washing; high values mean tight binding
Holding throughout (details): protein: recombinant; tags: N-terminal GST; dsDNA, one strand shown

One experiment deals with T1, FLI1 (Homo sapiens, UniProt Q01543 1-452).
T1 sequence: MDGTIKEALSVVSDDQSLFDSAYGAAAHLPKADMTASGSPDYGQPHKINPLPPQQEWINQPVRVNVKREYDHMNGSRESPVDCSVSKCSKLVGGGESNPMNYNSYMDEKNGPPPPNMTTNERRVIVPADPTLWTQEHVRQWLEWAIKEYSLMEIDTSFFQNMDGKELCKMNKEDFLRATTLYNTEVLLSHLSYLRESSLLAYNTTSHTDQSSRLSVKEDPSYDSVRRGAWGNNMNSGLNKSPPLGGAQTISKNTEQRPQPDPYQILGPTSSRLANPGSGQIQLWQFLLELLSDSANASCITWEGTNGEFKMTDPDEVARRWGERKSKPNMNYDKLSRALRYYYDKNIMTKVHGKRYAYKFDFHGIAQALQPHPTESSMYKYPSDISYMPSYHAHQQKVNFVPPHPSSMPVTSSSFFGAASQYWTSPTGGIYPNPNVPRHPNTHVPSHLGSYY
Put shortly: (§1)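 Each value of binding signal is a hexamer's read frequency for a factor divided by the same hexamer's frequency in the tag-only sample. Barcoded, bead-captured GST fusions of human transcription factors made in yeast were pooled with that sample and incubated with 200 nmole of a random double-stranded 16-mer DNA library in Tris/NaCl/DTT/glycerol buffer at room temperature for 30 min. Washing, 0.1% formaldehyde crosslinking, proximity ligation, PCR and Illumina NextSeq500 sequencing followed.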

Another experiment addresses T2, ELK1 (Homo sapiens, UniProt P19419 1-428).
T2 sequence: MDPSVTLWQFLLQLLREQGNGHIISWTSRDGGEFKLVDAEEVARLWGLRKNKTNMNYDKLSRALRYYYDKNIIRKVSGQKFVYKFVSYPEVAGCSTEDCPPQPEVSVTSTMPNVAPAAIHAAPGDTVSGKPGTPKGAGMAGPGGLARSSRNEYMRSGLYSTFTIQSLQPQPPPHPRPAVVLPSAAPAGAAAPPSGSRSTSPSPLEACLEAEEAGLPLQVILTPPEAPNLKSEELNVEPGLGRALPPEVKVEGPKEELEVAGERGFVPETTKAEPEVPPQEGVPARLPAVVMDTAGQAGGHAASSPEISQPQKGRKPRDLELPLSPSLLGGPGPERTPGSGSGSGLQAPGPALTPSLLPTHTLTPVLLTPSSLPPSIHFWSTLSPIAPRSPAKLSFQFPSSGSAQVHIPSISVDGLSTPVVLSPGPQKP
Put shortly:
as §1

Another experiment addresses T3, GABPA (Homo sapiens, UniProt Q06546 1-454).
T3 sequence: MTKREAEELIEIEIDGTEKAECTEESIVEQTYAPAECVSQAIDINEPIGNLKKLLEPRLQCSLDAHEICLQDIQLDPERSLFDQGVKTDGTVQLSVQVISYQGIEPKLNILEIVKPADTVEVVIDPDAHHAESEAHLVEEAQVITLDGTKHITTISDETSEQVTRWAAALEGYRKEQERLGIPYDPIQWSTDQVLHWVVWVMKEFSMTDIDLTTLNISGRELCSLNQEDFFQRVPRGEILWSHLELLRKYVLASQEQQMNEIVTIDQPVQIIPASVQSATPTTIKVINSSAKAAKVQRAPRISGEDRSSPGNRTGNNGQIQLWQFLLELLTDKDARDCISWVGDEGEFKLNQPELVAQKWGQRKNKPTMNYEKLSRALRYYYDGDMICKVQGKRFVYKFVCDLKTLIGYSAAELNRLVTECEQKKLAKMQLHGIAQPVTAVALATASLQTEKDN
Put shortly:
as §1

The target of a further experiment is T4, ERG (Homo sapiens, UniProt P11308 1-479).
T4 sequence: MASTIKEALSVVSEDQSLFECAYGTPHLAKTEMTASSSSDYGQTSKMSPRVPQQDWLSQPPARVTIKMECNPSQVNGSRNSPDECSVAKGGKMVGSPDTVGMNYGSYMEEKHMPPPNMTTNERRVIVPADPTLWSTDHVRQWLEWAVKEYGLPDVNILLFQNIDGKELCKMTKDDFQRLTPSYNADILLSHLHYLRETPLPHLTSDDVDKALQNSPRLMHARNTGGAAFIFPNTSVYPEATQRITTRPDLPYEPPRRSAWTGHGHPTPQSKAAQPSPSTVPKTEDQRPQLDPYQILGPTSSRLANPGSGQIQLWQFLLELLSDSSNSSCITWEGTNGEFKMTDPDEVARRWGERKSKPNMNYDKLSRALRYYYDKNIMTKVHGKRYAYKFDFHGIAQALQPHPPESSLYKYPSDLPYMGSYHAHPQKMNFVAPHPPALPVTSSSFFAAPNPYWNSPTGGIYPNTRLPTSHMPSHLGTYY
Put shortly:
as §1

A further experiment has as its target T5, EHF (Homo sapiens, UniProt Q9NZC4 1-300).
T5 sequence: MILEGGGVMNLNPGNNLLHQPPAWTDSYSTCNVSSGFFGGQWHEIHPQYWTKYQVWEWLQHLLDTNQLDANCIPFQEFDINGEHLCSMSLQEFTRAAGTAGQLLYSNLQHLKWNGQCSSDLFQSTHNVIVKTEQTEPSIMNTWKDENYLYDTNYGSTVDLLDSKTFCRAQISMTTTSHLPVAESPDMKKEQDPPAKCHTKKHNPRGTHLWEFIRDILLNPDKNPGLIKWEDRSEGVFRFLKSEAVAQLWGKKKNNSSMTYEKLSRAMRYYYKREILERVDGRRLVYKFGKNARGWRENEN
Put shortly:
as §1

In a further experiment the target is SPI1 (Homo sapiens, UniProt P17947 1-270). Put shortly:
as §1

The target of another experiment is SPIB (Homo sapiens, UniProt Q01892 1-262). Put shortly: as §1
The target in another experiment is T6, ELK3 (Homo sapiens, UniProt P41970 1-407).
T6 sequence: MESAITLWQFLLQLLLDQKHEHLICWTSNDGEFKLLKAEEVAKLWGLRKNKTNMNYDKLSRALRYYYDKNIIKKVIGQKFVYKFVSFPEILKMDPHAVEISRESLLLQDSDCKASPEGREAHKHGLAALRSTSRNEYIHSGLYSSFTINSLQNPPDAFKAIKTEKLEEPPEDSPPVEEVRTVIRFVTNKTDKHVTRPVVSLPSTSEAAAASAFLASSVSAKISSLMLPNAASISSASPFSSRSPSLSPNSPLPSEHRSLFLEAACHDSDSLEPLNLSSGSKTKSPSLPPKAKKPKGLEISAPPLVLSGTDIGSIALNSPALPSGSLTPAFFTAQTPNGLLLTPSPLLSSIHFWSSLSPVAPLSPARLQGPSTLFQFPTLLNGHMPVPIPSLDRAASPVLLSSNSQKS
Put shortly:
as §1

The target of the next experiment is ELF1 (Homo sapiens, UniProt P32519 1-619). A digest of the protocol:
as §1

Chain of SPIB (Q01892 whole entry): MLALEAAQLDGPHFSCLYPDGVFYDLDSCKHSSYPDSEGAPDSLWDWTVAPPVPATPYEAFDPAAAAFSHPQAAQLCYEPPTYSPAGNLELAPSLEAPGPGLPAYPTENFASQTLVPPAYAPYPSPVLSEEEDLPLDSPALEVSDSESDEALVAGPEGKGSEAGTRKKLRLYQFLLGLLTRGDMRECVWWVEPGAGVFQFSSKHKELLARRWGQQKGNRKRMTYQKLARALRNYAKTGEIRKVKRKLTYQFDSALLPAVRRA
Chain of ELF1 (P32519 whole entry): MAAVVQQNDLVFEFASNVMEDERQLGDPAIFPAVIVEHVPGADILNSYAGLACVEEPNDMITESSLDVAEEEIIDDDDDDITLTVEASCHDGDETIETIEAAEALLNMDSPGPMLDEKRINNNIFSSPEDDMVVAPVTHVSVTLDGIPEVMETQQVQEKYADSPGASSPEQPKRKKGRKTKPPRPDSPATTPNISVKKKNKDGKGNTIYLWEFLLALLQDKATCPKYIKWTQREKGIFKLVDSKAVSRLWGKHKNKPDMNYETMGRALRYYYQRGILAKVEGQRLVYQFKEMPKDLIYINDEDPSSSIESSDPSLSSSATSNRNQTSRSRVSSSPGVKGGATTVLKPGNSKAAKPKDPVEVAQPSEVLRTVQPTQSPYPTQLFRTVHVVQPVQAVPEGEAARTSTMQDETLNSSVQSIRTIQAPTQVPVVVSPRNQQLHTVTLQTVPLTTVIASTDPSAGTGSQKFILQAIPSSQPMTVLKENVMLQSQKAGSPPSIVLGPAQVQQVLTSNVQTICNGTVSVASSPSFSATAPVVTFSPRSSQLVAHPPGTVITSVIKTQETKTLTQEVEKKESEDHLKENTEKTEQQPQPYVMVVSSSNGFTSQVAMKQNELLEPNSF

TTTAGG: the binding signal with FLI1 is 1.05 fold enrichment (6-mer frequency, TF over GST control); in the experiment with ELK1 it was 1.12 fold enrichment (6-mer frequency, TF over GST control); with GABPA, 1.11 fold enrichment (6-mer frequency, TF over GST control); with ERG, 1.08 fold enrichment (6-mer frequency, TF over GST control); with EHF, 1.06 fold enrichment (6-mer frequency, TF over GST control); with SPI1 it was 1.08 fold enrichment (6-mer frequency, TF over GST control). Besides, the binding signal in the experiment with SPIB was 1.15 fold enrichment (6-mer frequency, TF over GST control); with ELK3 it was 1.07 fold enrichment (6-mer frequency, TF over GST control).

As to AACCCA, the binding signal in the experiment with FLI1 was 1.05 fold enrichment (6-mer frequency, TF over GST control); with ELK1, 1.03 fold enrichment (6-mer frequency, TF over GST control); in the experiment with GABPA it was 1.02 fold enrichment (6-mer frequency, TF over GST control); with ERG, 1.06 fold enrichment (6-mer frequency, TF over GST control); with ELF1, 1.06 fold enrichment (6-mer frequency, TF over GST control); in the experiment with SPI1 it was 1 fold enrichment (6-mer frequency, TF over GST control). Also, the binding signal with SPIB is 1 fold enrichment (6-mer frequency, TF over GST control); in the experiment with ELK3, 1.1 fold enrichment (6-mer frequency, TF over GST control).

With TGTTCG, the binding signal in the experiment with FLI1 is 1.19 fold enrichment (6-mer frequency, TF over GST control); with ELK1, 1.1 fold enrichment (6-mer frequency, TF over GST control); with GABPA, 1.07 fold enrichment (6-mer frequency, TF over GST control); in the experiment with ERG, 1.04 fold enrichment (6-mer frequency, TF over GST control); with EHF it was 1.2 fold enrichment (6-mer frequency, TF over GST control); with SPI1, 1.06 fold enrichment (6-mer frequency, TF over GST control). Besides, the binding signal is 1.09 fold enrichment (6-mer frequency, TF over GST control) with SPIB and 1.03 fold enrichment (6-mer frequency, TF over GST control) with ELK3.

With GGTTCA, the binding signal in the experiment with FLI1 is 1.14 fold enrichment (6-mer frequency, TF over GST control); with ELK1, 1.04 fold enrichment (6-mer frequency, TF over GST control); with GABPA, 1.11 fold enrichment (6-mer frequency, TF over GST control); with ERG, 1.03 fold enrichment (6-mer frequency, TF over GST control); in the experiment with ELF1, 1.07 fold enrichment (6-mer frequency, TF over GST control); with SPI1, 1.02 fold enrichment (6-mer frequency, TF over GST control). For the same sequence, the binding signal with SPIB was 1.04 fold enrichment (6-mer frequency, TF over GST control); in the experiment with ELK3, 1.03 fold enrichment (6-mer frequency, TF over GST control).

On to ACACGA, for which the binding signal is 1.08 fold enrichment (6-mer frequency, TF over GST control) in the experiment with FLI1; 1.1 fold enrichment (6-mer frequency, TF over GST control) with ELK1; 1.11 fold enrichment (6-mer frequency, TF over GST control) in the experiment with GABPA; 1.02 fold enrichment (6-mer frequency, TF over GST control) in the experiment with ERG; 1.1 fold enrichment (6-mer frequency, TF over GST control) with ELF1; 1.07 fold enrichment (6-mer frequency, TF over GST control) with SPI1. Besides, the binding signal in the experiment with SPIB was 1.04 fold enrichment (6-mer frequency, TF over GST control); with ELK3, 1.1 fold enrichment (6-mer frequency, TF over GST control).

In the case of TTGCAG, the binding signal with FLI1 was 1.12 fold enrichment (6-mer frequency, TF over GST control); with ELK1, 1.19 fold enrichment (6-mer frequency, TF over GST control); in the experiment with GABPA, 1.15 fold enrichment (6-mer frequency, TF over GST control); with ERG, 1.15 fold enrichment (6-mer frequency, TF over GST control); with ELF1, 1.16 fold enrichment (6-mer frequency, TF over GST control); with SPI1 it was 1.08 fold enrichment (6-mer frequency, TF over GST control). The binding signal with SPIB was 1.16 fold enrichment (6-mer frequency, TF over GST control); in the experiment with ELK3, 1.24 fold enrichment (6-mer frequency, TF over GST control).

Turning to TAGGTC, the binding signal with FLI1 is 1.06 fold enrichment (6-mer frequency, TF over GST control); with ELK1, 1.03 fold enrichment (6-mer frequency, TF over GST control); with GABPA it was 1.1 fold enrichment (6-mer frequency, TF over GST control); in the experiment with ERG it was 1.03 fold enrichment (6-mer frequency, TF over GST control); with ELF1 it was 1.01 fold enrichment (6-mer frequency, TF over GST control); with SPIB, 1.01 fold enrichment (6-mer frequency, TF over GST control). The binding signal in the experiment with ELK3 is 1.08 fold enrichment (6-mer frequency, TF over GST control).

For the sequence GTATGG, the binding signal with FLI1 is 1.12 fold enrichment (6-mer frequency, TF over GST control); with ELK1 it was 1.04 fold enrichment (6-mer frequency, TF over GST control); with GABPA, 1.04 fold enrichment (6-mer frequency, TF over GST control); in the experiment with ELF1, 1.08 fold enrichment (6-mer frequency, TF over GST control); with EHF it was 1.05 fold enrichment (6-mer frequency, TF over GST control); with SPI1, 1.06 fold enrichment (6-mer frequency, TF over GST control). In the experiment with SPIB, the binding signal is 1.1 fold enrichment (6-mer frequency, TF over GST control).

On to AATCGA, for which the binding signal with FLI1 is 1 fold enrichment (6-mer frequency, TF over GST control); with ELK1, 1.06 fold enrichment (6-mer frequency, TF over GST control); with GABPA, 1.07 fold enrichment (6-mer frequency, TF over GST control); with ERG, 1.02 fold enrichment (6-mer frequency, TF over GST control); in the experiment with ELF1 it was 1.03 fold enrichment (6-mer frequency, TF over GST control); in the experiment with SPIB it was 1.07 fold enrichment (6-mer frequency, TF over GST control). Moreover, in the experiment with ELK3, the binding signal is 1.12 fold enrichment (6-mer frequency, TF over GST control).

As for GAATAC, the binding signal in the experiment with FLI1 is 1.1 fold enrichment (6-mer frequency, TF over GST control); with ELK1, 1.1 fold enrichment (6-mer frequency, TF over GST control); in the experiment with GABPA, 1.11 fold enrichment (6-mer frequency, TF over GST control); in the experiment with ELF1, 1.08 fold enrichment (6-mer frequency, TF over GST control).

With ACCCTG, the binding signal in the experiment with FLI1 is 1.05 fold enrichment (6-mer frequency, TF over GST control); in the experiment with ELK1, 1.09 fold enrichment (6-mer frequency, TF over GST control); with GABPA, 1.06 fold enrichment (6-mer frequency, TF over GST control); in the experiment with ERG it was 1.05 fold enrichment (6-mer frequency, TF over GST control); with ELF1, 1.13 fold enrichment (6-mer frequency, TF over GST control); with SPI1, 1.05 fold enrichment (6-mer frequency, TF over GST control). Besides, the binding signal is 1.09 fold enrichment (6-mer frequency, TF over GST control) with SPIB and 1.24 fold enrichment (6-mer frequency, TF over GST control) with ELK3.

As to TGCCTA, the binding signal in the experiment with FLI1 is 1.02 fold enrichment (6-mer frequency, TF over GST control); with ELK1, 1.12 fold enrichment (6-mer frequency, TF over GST control); with GABPA, 1.01 fold enrichment (6-mer frequency, TF over GST control); with ELF1, 1.11 fold enrichment (6-mer frequency, TF over GST control); with EHF, 1.09 fold enrichment (6-mer frequency, TF over GST control); in the experiment with SPI1, 1.04 fold enrichment (6-mer frequency, TF over GST control). Moreover, the binding signal in the experiment with SPIB was 1.07 fold enrichment (6-mer frequency, TF over GST control).
